# Measurements as given in PubChem BioAssay (Tox21).
# “And” between values parts separate entries of the source, which are not always exact repeats. Identical values can stand only once. Records with an inconclusive call do not appear. Entries that show only a call come without a potency. Where a structure was tested more than once in an assay, its records may differ in their call. The source made the active and inactive calls. Unless noted, calls come from the whole dose curve; as a rule, active = well fitted curve in the direction sought with a large enough effect in the repeat runs; inconclusive = weak or mixed curves; inactive = no such curve, though single readings can be large; an effect the other way counts as inactive or inconclusive.
# Columns and labels:
# [1] = biological target: Aryl hydrocarbon receptor (Homo sapiens) (UniProt P35869); assay: qHTS assay to identify small molecule that activate the aryl hydrocarbon receptor (AhR) signaling pathway (AID 743085);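 note: HG2L7.5c1 human HepG2 liver cells with stably integrated DRE-driven firefly reporter; series mostly up to about 70 µM; nearly all actives have a fitted effect of over 15% in size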
# Aryl hydrocarbon receptor (Homo sapiens), sequence (P35869 whole entry, looked up): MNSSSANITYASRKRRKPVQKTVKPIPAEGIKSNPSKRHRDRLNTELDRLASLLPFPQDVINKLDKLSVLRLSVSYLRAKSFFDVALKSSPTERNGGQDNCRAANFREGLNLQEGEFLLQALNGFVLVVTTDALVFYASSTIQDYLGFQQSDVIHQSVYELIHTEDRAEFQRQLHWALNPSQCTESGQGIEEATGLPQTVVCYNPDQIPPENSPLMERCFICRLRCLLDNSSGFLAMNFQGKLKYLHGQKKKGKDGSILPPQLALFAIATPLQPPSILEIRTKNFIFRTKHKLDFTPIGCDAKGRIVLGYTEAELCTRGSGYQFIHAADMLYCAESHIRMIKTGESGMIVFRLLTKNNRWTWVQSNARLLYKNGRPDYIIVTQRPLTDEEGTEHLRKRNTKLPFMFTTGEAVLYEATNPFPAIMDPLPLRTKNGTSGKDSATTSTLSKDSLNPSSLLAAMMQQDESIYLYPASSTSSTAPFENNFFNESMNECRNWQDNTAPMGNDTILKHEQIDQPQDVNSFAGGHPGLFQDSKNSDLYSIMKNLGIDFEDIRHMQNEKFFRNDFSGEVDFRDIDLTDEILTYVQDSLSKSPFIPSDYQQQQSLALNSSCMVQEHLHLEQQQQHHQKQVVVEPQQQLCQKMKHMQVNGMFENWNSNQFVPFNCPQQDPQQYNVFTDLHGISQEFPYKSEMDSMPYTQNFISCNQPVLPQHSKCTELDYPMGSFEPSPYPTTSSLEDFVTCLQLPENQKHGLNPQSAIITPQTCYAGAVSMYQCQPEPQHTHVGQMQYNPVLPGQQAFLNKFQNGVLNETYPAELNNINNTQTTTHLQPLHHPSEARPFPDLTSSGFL
# Summary of the method: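 HepG2 cells (HG2L7.5c1) stably carrying a firefly luciferase reporter driven by 20 dioxin responsive elements were exposed to compound for 24 h at 37C after a 5 h settling period; luminescence rise (ONE-Glo) indicated activation.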
# [2] = qHTS assay to identify small molecule that activate the aryl hydrocarbon receptor (AhR) signaling pathway - cell viability counter screen (AID 743086); note: nearly all actives have a fitted effect of over 45% in size; note: potency is the fitted concentration of half-maximal effect
# Summary of the method: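 HepG2-AhR-luc (HG2L7.5c1) cells, 4000/well, treated 24 h at 37 C with compound; viability measured as CellTiter-Fluor fluorescence after 30 min in the same wells as the luciferase read.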
# [3] = biological target: Peroxisome proliferator-activated receptor gamma (Homo sapiens) (UniProt P37231); assay: qHTS assay to identify small molecule agonists of the peroxisome proliferator-activated receptor gamma (PPARg) signaling pathway (AID 743094; active = well fitted activation curve with a large enough effect in the signal ratio in the repeat runs, not every such curve was filed as active; the % refers to the signal ratio; note: potency is the fitted concentration of half-maximal effect)
# Peroxisome proliferator-activated receptor gamma (Homo sapiens), sequence (P37231 whole entry, looked up): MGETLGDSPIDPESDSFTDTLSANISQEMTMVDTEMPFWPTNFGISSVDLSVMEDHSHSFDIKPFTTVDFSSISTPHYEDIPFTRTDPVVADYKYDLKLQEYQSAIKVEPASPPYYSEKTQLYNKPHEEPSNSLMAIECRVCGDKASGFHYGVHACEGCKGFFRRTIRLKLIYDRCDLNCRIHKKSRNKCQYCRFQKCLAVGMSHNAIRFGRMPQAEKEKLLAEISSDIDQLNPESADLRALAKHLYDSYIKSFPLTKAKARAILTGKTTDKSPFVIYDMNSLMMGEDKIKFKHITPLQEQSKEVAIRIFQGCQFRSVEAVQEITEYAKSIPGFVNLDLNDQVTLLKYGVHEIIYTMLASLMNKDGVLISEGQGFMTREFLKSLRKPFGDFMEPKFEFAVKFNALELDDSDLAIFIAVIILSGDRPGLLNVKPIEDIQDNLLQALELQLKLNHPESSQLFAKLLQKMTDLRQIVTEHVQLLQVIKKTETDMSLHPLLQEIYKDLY
# Summary of the method: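 Cells from the PPARg UAS-bla HEK293H line are plated and incubated 5 h at 37C. Compounds in DMSO are pinned in and left 17 h at 37C. LiveBLAzer B/G substrate is then added for 1 h at room temperature before fluorescence is measured.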
# [4] = qHTS assay for small molecule agonists of the antioxidant response element (ARE) signaling pathway - cell viability counter screen (AID 743203; calls by dose curve; note: nearly all actives have a fitted effect of over 55% in size; note: potency is the fitted concentration of half-maximal effect)
# Summary of the method: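 Cytotoxicity was tested in parallel with the ARE reporter screen. ARE-bla HepG2 cells were exposed to compounds for 16 hrs, and viability was taken from CellTiter-Glo luminescence.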
# [5] = qHTS assay for small molecule activators of the heat shock response signaling pathway - cell viability counter screen (AID 743209); note: nearly all actives have a fitted effect of over 50% in size; note: potency is the fitted concentration of half-maximal effect
# Summary of the method: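 Cytotoxicity counter screen run in parallel with the HSE beta-lactamase reporter, using the same wells. HeLa HSE-bla cells received compound for 5 h at 37 C; ATP-based CellTiter-Glo luminescence was measured after 30 min at room temperature.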
# [6] = qHTS assay to identify small molecule agonists of the peroxisome proliferator-activated receptor delta (PPARd) signaling pathway - cell viability counter screen (AID 743211); note: nearly all actives have a fitted effect of over 55% in size; note: potency is the fitted concentration of half-maximal effect
# Summary of the method: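 PPARd-bla HEK293H cells (UAS-beta-lactamase reporter) were treated with compounds for 17 h at 37 C. Viability was then read in the same wells by CellTiter-Glo luminescence after 30 min at room temperature.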
# [7] = qHTS assay to identify small molecule antagonists of the peroxisome proliferator-activated receptor delta (PPARd) signaling pathway - cell viability counter screen (AID 743213); note: nearly all actives have a fitted effect of over 50% in size; note: potency is the fitted concentration of half-maximal effect
# Summary of the method: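 CellTiter-Glo was added to PPARd-bla HEK293H wells following 17 h compound treatment in the presence of 300 nM L165041. Luminescence was recorded after 30 min at room temperature.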
# [8] = qHTS assay to identify small molecule agonists of the farnesoid-X-receptor (FXR) signaling pathway - cell viability counter screen (AID 743218); note: nearly all actives have a fitted effect of over 45% in size; note: potency is the fitted concentration of half-maximal effect
# Summary of the method: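 Cells were seeded, left 5 h at 37 C and 5% CO2, then dosed with compound in DMSO for 16 h. After the beta-lactamase FRET read, CellTiter-Glo was added and luminescence measured 30 min later.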
# [9] = qHTS assay to identify small molecule antagonists of the farnesoid-X-receptor (FXR) signaling pathway - cell viability counter screen (AID 743221; active = well fitted cell-killing curve with a large enough effect in the repeat runs, not every such curve was filed as active; note: nearly all actives have a fitted effect of over 50% in size; note: potency is the fitted concentration of half-maximal effect)
# Summary of the method: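 FXR-UAS-bla HEK 293T cells were treated with test compounds plus chenodeoxycholic acid (50 uM final) for 16 h at 37 C. Cell viability in the same wells was then read as CellTiter-Glo luminescence after 30 min at room temperature.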
# [10] = qHTS assay to identify small molecule antagonists of the peroxisome proliferator-activated receptor gamma (PPARg) signaling pathway - cell viability counter screen (AID 743194); conditions: Potency: co-treated with 50 nM rosiglitazone unless noted; note: nearly all actives have a fitted effect of over 55% in size; note: potency is the fitted concentration of half-maximal effect
# Summary of the method: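 Cytotoxicity counter screen in PPARg-bla HEK293H cells, same wells as reporter assay. Compounds plus 50 nM rosiglitazone (final) for 17 h at 37 C, then viability read by CellTiter-Glo luminescence.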
# [11] = qHTS assay for small molecule agonists of the antioxidant response element (ARE) signaling pathway (AID 743202; active = well fitted activation curve with a large enough effect in the signal ratio in the repeat runs, not every such curve was filed as active; the % refers to the signal ratio; note: potency is the fitted concentration of half-maximal effect)
# Summary of the method: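 HepG2 ARE-bla cells; 16 h treatment at 37 C; FRET-based beta-lactamase fluorescence read after 2 h substrate incubation at room temperature.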
# [12] = qHTS assay for small molecule activators of the heat shock response signaling pathway (AID 743210; active = well fitted activation curve with a large enough effect in the signal ratio in the repeat runs, with a control signal flat, not every such curve was filed as active; the % refers to the signal ratio;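 note: HeLa cells with beta-lactamase reporter driven by heat shock elements; series mostly up to about 63 µM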)
# Summary of the method: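 Following overnight attachment, HSE-bla HeLa cells received test compounds for 5 h at 37 C; beta-lactamase activity was then detected via FRET substrate fluorescence.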
# [13] = biological target: Peroxisome proliferator-activated receptor delta (Homo sapiens) (UniProt Q03181); assay: qHTS assay to identify small molecule agonists of the peroxisome proliferator-activated receptor delta (PPARd) signaling pathway (AID 743212; calls by dose curve)
# Peroxisome proliferator-activated receptor delta (Homo sapiens), sequence (Q03181 whole entry, looked up): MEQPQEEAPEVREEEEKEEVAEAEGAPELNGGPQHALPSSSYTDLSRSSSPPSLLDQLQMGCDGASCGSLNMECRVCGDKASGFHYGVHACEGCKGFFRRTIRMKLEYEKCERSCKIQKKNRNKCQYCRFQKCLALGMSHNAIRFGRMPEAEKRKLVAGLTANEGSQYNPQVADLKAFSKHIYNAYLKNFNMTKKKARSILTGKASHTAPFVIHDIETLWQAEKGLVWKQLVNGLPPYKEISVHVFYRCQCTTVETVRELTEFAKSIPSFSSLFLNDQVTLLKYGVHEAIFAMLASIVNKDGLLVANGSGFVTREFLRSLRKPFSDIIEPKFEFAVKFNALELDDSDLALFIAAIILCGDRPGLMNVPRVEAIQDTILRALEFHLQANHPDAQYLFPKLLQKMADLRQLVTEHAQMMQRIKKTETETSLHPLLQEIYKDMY
# Summary of the method: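 Tox21 library screened in GeneBLAzer PPARd UAS-bla HEK293H cells. After compound treatment at 37 C, a FRET-based beta-lactamase substrate was applied for 2 h and fluorescence recorded.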
# [14] = biological target: Peroxisome proliferator-activated receptor delta (Homo sapiens) (UniProt Q03181); assay: qHTS assay to identify small molecule antagonists of the peroxisome proliferator-activated receptor delta (PPARd) signaling pathway (AID 743215; active = well fitted inhibition curve with a large enough effect in the signal ratio in the repeat runs, not every such curve was filed as active; the % refers to the signal ratio;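 note: cells stimulated with agonist L165041 at 300 nM final during compound exposure; series mostly up to about 62 µM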)
# Summary of the method: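 Cells: HEK293H with a UAS-driven beta-lactamase reporter responsive to PPARd. Compounds were co-added with L165041 (300 nM, final) and incubated 17 h at 37 C before a 2 h room-temperature FRET substrate step and fluorescence reading.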
# [15] = qHTS assay to identify small molecule agonists of the vitamin D receptor (VDR) signaling pathway - cell viability counter screen (AID 743224); note: nearly all actives have a fitted effect of over 50% in size; note: potency is the fitted concentration of half-maximal effect
# Summary of the method: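 Cells: VDR-bla, 2,000/well, settled 4 h. Treatment: compounds in DMSO, 16 h, 37C/5% CO2. Readout: CellTiter-Glo luminescence after 30 min RT.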
# [16] = biological target: Peroxisome proliferator-activated receptor gamma (Homo sapiens) (UniProt P37231); assay: qHTS assay to identify small molecule antagonists of the peroxisome proliferator-activated receptor gamma (PPARg) signaling pathway (AID 743191; calls by dose curve; note: series mostly up to about 63 µM; nearly all actives have a fitted effect of over 30% in size)
# Summary of the method: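 GeneBLAzer PPARg UAS-bla HEK293H cells, 5 h post-plating, exposed to compounds 17 h at 37C. LiveBLAzer B/G FRET substrate added for 1 h at room temperature; beta-lactamase reporter read by fluorescence intensity.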
# [17] = biological target: Bile acid receptor (Homo sapiens) (UniProt Q96RI1); assay: qHTS assay to identify small molecule antagonists of the farnesoid-X-receptor (FXR) signaling pathway (AID 743217; active = well fitted inhibition curve with a large enough effect in the signal ratio in the repeat runs, not every such curve was filed as active; the % refers to the signal ratio)
# Bile acid receptor (Homo sapiens), sequence (Q96RI1 whole entry, looked up): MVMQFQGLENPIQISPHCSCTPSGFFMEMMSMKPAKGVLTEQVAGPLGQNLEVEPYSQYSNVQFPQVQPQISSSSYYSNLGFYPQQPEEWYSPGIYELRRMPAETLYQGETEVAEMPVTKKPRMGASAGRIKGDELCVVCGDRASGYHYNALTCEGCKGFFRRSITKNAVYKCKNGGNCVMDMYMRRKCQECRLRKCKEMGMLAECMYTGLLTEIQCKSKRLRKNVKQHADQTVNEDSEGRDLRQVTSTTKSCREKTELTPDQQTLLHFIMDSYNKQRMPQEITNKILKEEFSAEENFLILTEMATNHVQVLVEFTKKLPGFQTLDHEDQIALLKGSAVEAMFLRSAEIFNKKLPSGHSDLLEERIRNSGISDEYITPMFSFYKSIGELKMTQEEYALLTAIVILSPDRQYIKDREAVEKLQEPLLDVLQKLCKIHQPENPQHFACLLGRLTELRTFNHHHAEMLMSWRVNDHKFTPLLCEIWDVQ
# Summary of the method: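 Cells carrying a UAS-driven beta-lactamase reporter (GeneBLAzer FXR-UAS-bla HEK 293T) were plated and rested 5 h at 37 °C. Compounds in DMSO were added alongside chenodeoxycholic acid agonist at 50 uM final and left 16 h at 37 °C before FRET substrate readout.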
# [18] = biological target: Bile acid receptor (Homo sapiens) (UniProt Q96RI1); assay: qHTS assay to identify small molecule agonists of the farnesoid-X-receptor (FXR) signaling pathway (AID 743220; active = well fitted activation curve with a large enough effect in the signal ratio in the repeat runs, not every such curve was filed as active; the % refers to the signal ratio)
# Summary of the method: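 FXR-UAS-bla HEK 293T cells carrying a UAS-driven beta-lactamase reporter were plated for 5 h at 37C/5% CO2, then exposed to DMSO-dissolved Tox21 10K compounds for 16 h at 37C. A LiveBLAzer B/G FRET substrate was loaded for 2 h at room temperature before fluorescence reading.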
# [19] = biological target: Vitamin D3 receptor (Homo sapiens) (UniProt P11473); assay: qHTS assay to identify small molecule agonists of the vitamin D receptor (VDR) signaling pathway (AID 743222; calls by dose curve)
# Vitamin D3 receptor (Homo sapiens), sequence (P11473 whole entry, looked up): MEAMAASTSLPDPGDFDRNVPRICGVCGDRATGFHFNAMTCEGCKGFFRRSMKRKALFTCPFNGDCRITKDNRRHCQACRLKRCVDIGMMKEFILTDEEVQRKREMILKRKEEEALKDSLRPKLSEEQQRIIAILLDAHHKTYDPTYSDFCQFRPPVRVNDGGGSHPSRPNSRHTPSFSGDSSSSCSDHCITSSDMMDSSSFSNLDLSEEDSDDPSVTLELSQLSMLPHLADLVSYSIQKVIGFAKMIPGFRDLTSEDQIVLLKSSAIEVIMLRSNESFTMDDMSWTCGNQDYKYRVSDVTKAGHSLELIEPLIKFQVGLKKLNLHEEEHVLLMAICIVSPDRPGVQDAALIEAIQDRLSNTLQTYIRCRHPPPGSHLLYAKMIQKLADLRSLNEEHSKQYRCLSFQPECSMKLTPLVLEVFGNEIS
# Summary of the method: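 Cells carrying a VDR-driven beta-lactamase reporter are seeded at 2,000 per well and rested 4 h. Compounds in DMSO are added for 16 h at 37C, and FRET substrate fluorescence is measured after 2 h at room temperature.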
# [20] = biological target: Vitamin D3 receptor (Homo sapiens) (UniProt P11473); assay: qHTS assay to identify small molecule antagonists of the vitamin D receptor (VDR) signaling pathway (AID 743223; active = well fitted inhibition curve with a large enough effect in the signal ratio in the repeat runs, not every such curve was filed as active; the % refers to the signal ratio)
# Summary of the method: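 VDR-bla cells were plated, incubated 4 h at 37C, then given compound and 1alpha,25-dihydroxyvitamin D3 (3 nM final). After 16 h at 37C, LiveBLAzer B/G FRET substrate was added for 2 h at room temperature and fluorescence read.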
compound,measurement,setting,value
CCC[CH2][Sn]([CH2]CCC)([CH2]CCC)[O][Sn]([CH2]CCC)([CH2]CCC)[CH2]CCC,activation,[1],-11.8% [at 8.47 µM] (inactive)
same,Potency,[2],2.67 µM (active)
same,Potency,[3],0.676 µM (active)
same,Potency,[4],238 nM (active)
same,Potency,[5],380 nM (active)
same,Potency,[6],0.676 µM (active)
same,Potency,[7],0.759 µM (active)
same,Potency,[8],0.479 µM (active)
same,Potency,[9],1.2 µM (active)
CC1CN1 (stereo not drawn),Potency,[1],inactive
same,Potency,[2],inactive
same,Potency,[3],inactive
same,Potency,[10],inactive
same,Potency,[11],inactive
same,Potency,[4],inactive
same,Potency,[12],inactive
same,Potency,[13],inactive
same,Potency,[7],inactive
same,Potency,[14],inactive
same,Potency,[8],inactive
same,Potency,[9],inactive
same,Potency,[15],inactive
S=C=Nc1ccccc1,Potency,[1],inactive
same,Potency,[2],inactive
same,Potency,[3],inactive
same,Potency,[16],inactive
same,Potency,[4],inactive
same,Potency,[5],inactive
same,Potency,[12],inactive
same,Potency,[6],inactive
same,Potency,[7],inactive
same,Potency,[17],inactive
same,Potency,[8],inactive
same,Potency,[18],inactive
same,Potency,[9],inactive
same,Potency,[19],inactive
CCCCc1ccccc1,Potency,[1],inactive
same,Potency,[2],inactive
same,Potency,[3],inactive
same,Potency,[4],inactive
same,Potency,[5],inactive
same,Potency,[6],inactive
same,Potency,[13],inactive
same,Potency,[7],inactive
same,Potency,[14],inactive
same,Potency,[8],inactive
same,Potency,[18],inactive
same,Potency,[9],inactive
same,Potency,[20],inactive
Cc1ccc(C)c2ccccc12,Potency,[1],inactive
same,Potency,[2],inactive
same,Potency,[3],inactive
same,Potency,[11],inactive
same,Potency,[4],inactive
same,Potency,[5],inactive
same,Potency,[6],inactive
same,Potency,[13],inactive
same,Potency,[7],inactive
same,Potency,[14],inactive
same,Potency,[17],inactive
same,Potency,[8],inactive
same,Potency,[18],inactive
same,Potency,[9],inactive
same,Potency,[19],inactive
same,Potency,[20],inactive
N#CC(C#N)=NNc1cccc(Cl)c1,Potency,[1],inactive
same,Potency,[2],15.4 µM (active)
same,Potency,[10],490 nM (active)
same,Potency,[4],27300 nM (active)
same,Potency,[6],8.71 µM (active)
same,Potency,[7],8.71 µM (active)
same,Potency,[8],5.49 µM (active)
same,Potency,[9],6.92 µM (active)
same,Potency,[15],6.92 µM (active)
CC(=O)[O-].CC(=O)[O-].CC(=O)[O-].[Cr+3],Potency,[1],inactive
same,Potency,[2],inactive
same,Potency,[10],inactive
same,Potency,[4],inactive
same,Potency,[5],inactive
same,Potency,[6],inactive
same,Potency,[7],inactive
same,Potency,[8],inactive
same,Potency,[9],inactive
same,Potency,[15],inactive
CC(O)C(=O)[O][Hg][c]1ccccc1 (stereo not drawn),Potency,[1],inactive
same,Potency,[2],4.86 µM (active)
same,Potency,[10],436 nM (active)
same,Potency,[4],686 nM (active)
same,Potency,[5],1950 nM (active)
same,Potency,[6],1.38 µM (active)
same,Potency,[7],1.95 µM (active)
same,Potency,[8],1.23 µM (active)
same,Potency,[9],2.75 µM (active)
same,Potency,[19],inactive
same,Potency,[15],1.23 µM (active)
C[C@]12C/C(=C/O)C(=O)C[C@@H]1CC[C@@H]1[C@@H]2CC[C@@]2(C)[C@H]1CC[C@]2(C)O,Potency,[1],inactive
same,Potency,[2],inactive
same,Potency,[10],inactive
same,Potency,[11],5.96 µM (active)
same,Potency,[4],inactive
same,Potency,[5],inactive
same,Potency,[6],49.4 µM (active)
same,Potency,[7],inactive
same,Potency,[9],inactive
same,Potency,[20],inactive
same,Potency,[15],inactive
Brc1cccc(-c2ccccc2)c1,Potency,[1],inactive
same,Potency,[2],inactive
same,Potency,[10],inactive
same,Potency,[11],inactive
same,Potency,[4],inactive
same,Potency,[5],inactive
same,Potency,[6],inactive
same,Potency,[7],inactive
same,Potency,[17],inactive
same,Potency,[8],inactive
same,Potency,[18],inactive
same,Potency,[9],inactive
same,Potency,[19],inactive
same,Potency,[20],inactive
same,Potency,[15],inactive
CCCCCCCCCCCCCCn1cc[n+](C)c1,Potency,[1],inactive
same,Potency,[2],34.4 µM (active)
same,Potency,[10],9.79 µM [setting not given] (active) and inactive
same,Potency,[4],24.4 µM (active) and 30.3 µM (active) and inactive
same,Potency,[5],19.5 µM (active) and 21.6 µM (active) and inactive
same,Potency,[7],21.6 µM (active)
same,Potency,[14],inactive
same,Potency,[8],21.9 µM (active) and inactive
same,Potency,[18],inactive
same,Potency,[9],24.6 µM (active) and 54.4 µM (active) and inactive
same,Potency,[20],inactive
same,Potency,[15],8.72 µM (active) and 24.3 µM (active) and inactive
